Only some compounds are listed: those with a hit (about 19% of all), similar ones and a draw of the others.
TDP1 cell noCPT: qHTS for Inhibitors of human tyrosyl-DNA phosphodiesterase 1 (TDP1): qHTS in cells in absence of CPT. 420,000 compounds, 15% hits. Potency, µM (series often up to 46.2 µM), for inactives: top-dose activity change, negative = growth inhibition, usual class: inhibitors. AID 686978, 2013. DT40 Tdp1-/- hTDP1 cells, no CPT, ATP luminescence, 48 h; further: nearly all actives have a fitted effect of over 55% in size
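DT40 Tdp1-/-;hTDP1 cells, no CPT (DMSO vehicle only), 400 cells/well; compounds pin-transferred; ≥48 hr, 37 °C; CellTiter-Glo 30 min RT dark, luminescence read.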
HT1080 IDH1KD tx: qHTS for induction of synthetic lethality in tumor cells producing 2HG: qHTS for the HT-1080-IDH1KD cell line; 360,000 compounds, 2% hits; HT-1080 IDH1 knockdown viability, ATP luminescence, 48 h; Potency, µM (titrated, usually from 46.1 µM), inactives show at the top dose activity, negative = toxicity, most hits filed as cytotoxic;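 further: 0% = DMSO wells and -100% = cell-free medium wells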
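% activity derives from luminescence (CellTiter-Glo), normalised to DMSO and no-cell wells. HT-1080-IDH1KD cells, 750/well, had 48 h compound exposure at 37 °C.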
KB-3-1 cytotox: qHTS assay for MDR1-selective chemotherapeutics: Primary screen using the parental adenocarcinoma cell KB-3-1; KB-3-1 viability, CellTiter-Glo ATP luminescence, 72 h; Potency, µM (doses to about 46.1 µM), most hits filed as cytotoxic; 400,000 compounds, 1.4% hits; AID 1347075, 2019; further: nearly all actives have a fitted effect of over 60% in size
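Viability of parental KB-3-1 cells, measured by CellTiter-Glo luminescence, followed a 72 h incubation at 37 °C with pinned compounds in phenol-red-free DMEM containing 10% FBS.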
KB-V1 MDR tox: qHTS assay for MDR1-selective chemotherapeutics: Primary screen using the drug-selected MDR subline cells KB-V1 | KB-V1 MDR cells viability, CellTiter-Glo, 72 h | Potency, µM (series often up to 46.1 µM), usual class: cytotoxic | 400,000 compounds, 3.4% hits; further: nearly all actives have a fitted effect of over 60% in size
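Luminescent ATP read-out (CellTiter-Glo, 10 min) measures survival of drug-selected KB-V1 MDR cells after 72 h, 37 degrees C compound exposure. Medium: phenol-red-free DMEM, 10% FBS. Values from fitted concentration-response curves.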
HT1080NT lethal: qHTS for induction of synthetic lethality in tumor cells producing 2HG: qHTS for the HT-1080-NT fibrosarcoma cell line. HT-1080-NT fibrosarcoma viability, CellTiter-Glo ATP luminescence, 48 h. Potency, µM (titrated, usually from 46.1 µM), inactives show at the highest dose activity, negative = less viability, hits mostly cytotoxic. 360,000 compounds, 1.6% hits;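 further: NT is the 2HG producing partner of a matched IDH1 knockdown line; 0% = DMSO-treated cells and -100% = media-only wells without cells; nearly all actives have a fitted effect of over 55% in size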
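HT-1080-NT; 750 cells/well; 5% FBS RPMI; 48 h compound, 37 degrees C; CellTiter-Glo luminescence; curve fitting and curve-class assignment.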
DT40 TDP1 CPT: qHTS for Inhibitors of human tyrosyl-DNA phosphodiesterase 1 (TDP1): qHTS in cells in presence of CPT. chicken DT40 Tdp1-/-;hTDP1 cells + 20 nM CPT, ATP luminescence, 48 h. Potency, µM (top dose mostly 46.2 µM), inactives show top-dose activity change, negative = growth inhibition, most hits filed as inhibitors. 420,000 compounds, 12% hits. AID 686979, 2013; further: nearly all actives have a fitted effect of over 55% in size
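Cell growth measured by CellTiter-Glo luminescence after a minimum 48 h, 37 C compound exposure with 20 nM CPT in Tdp1-knockout DT40 cells stably expressing hTDP1, seeded 400/well; qHTS titration format.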
* = called active by the depositor; i = inactive; u = inconclusive; x = no result given. The call rests on the fitted dose curve; in most records, active means well fitted curve in the direction sought with a large enough effect; inconclusive means small, poorly fitted or top-dose-only effect, or another doubt; inactive means no such curve, though single readings can be large; an effect the other way counts as inactive or inconclusive. Unless noted, on the % scale 0 is the no-effect control and ±100 the full control effect; potency means the concentration at half of the fitted maximal effect.

SMILES | TDP1 cell noCPT | HT1080 IDH1KD tx | KB-3-1 cytotox | KB-V1 MDR tox | HT1080NT lethal | DT40 TDP1 CPT
COc1c(Cl)cc(Cl)cc1/C=C(\C#N)c1nc2ccccc2[nH]1 | x | x | i | i | x | x
COc1cc2c(-c3ccc4[nH]ccc4c3)c(-c3ccc(C#N)cc3)oc(=O)c2cc1OC | 5.8µM* | -1% | i | i | -1% | 15µM*
O=C(COC(=O)c1cccc(S(=O)(=O)N2CCOCC2)c1)NC1CCCCC1 | -5% | 6% | i | i | -1% | -16%
CCOC(=O)CN1C(=O)C(O)(CC(=O)c2cccc(OC)c2)c2ccccc21 (centres undefined) | 16µM* | -13% | i | i | -3% | u
CC(CC(=O)NCC1CCCO1)c1ccccc1 (centres undefined) | 10% | -1% | i | i | 0% | -9%
CCOC(=O)CC(=O)CSc1nc2c(cc1C#N)CCCCC2 | -3% | 3% | i | i | -2% | 3%
COc1ccccc1NS(=O)(=O)c1cc(NC(=O)c2cccnc2)ccc1N1CCCCC1 | 23µM* | -23% | u | u | u | u
Cn1c(CNC(=O)c2ccc(F)cc2)cc2ccccc21 | -24% | -6% | i | i | 3% | -29%
Cc1cc(-c2ccccc2)n(-c2cc(N/N=C/c3ccccc3O)ncn2)n1 | 3.3µM* | 1µM* | u | 0.82µM* | u | 4.6µM*
COc1ccc(CNC(=O)C2CCN(S(=O)(=O)c3cccc(-c4noc(C)n4)c3)CC2)cc1 | 9.2µM* | x | i | i | x | 23µM*
Cc1ccc(-n2nnnc2SCC(=O)N2CCc3ccccc3C2)cc1 | -20% | 3% | i | i | 0% | -20%
O=C(CSc1nc2c(sc3ccccc32)c(=O)n1Cc1ccco1)NCC1CCCO1 (centres undefined) | -72% | -7% | i | i | -9% | u
O=C(CSc1ncccn1)NCc1ccccc1 | 5% | 18% | i | i | 10% | 1%
C=Cc1cc2c(cc1O)CCC1C2CCC2(C)C(O)CCC12 (centres undefined) | 16µM* | u | 18µM* | u | u | u
c1ccc(C2=NNC(c3ccccn3)=NN2)nc1 | 9.2µM* | -15% | i | i | -15% | 9.2µM*
COc1ccc(OC)c(Nc2sc(C(=O)c3ccccc3)c(N)c2S(=O)(=O)c2ccccc2)c1 | u | x | i | i | x | -5%
CC(=O)NC1=C(NC2CCS(=O)(=O)C2)C(=O)c2ccccc2C1=O (centres undefined) | 12µM* | -9% | u | i | -10% | 10µM*
CCN1/C(=C/c2ccc3ccccc3[n+]2CCCS(=O)(=O)[O-])C=Cc2cc(C)ccc21 | u | -17% | i | i | -14% | u
O=C(CCNc1ccc(F)cc1)c1ccco1 | 7.3µM* | -1% | u | i | 4% | 3.3µM*
CN(c1ccccc1)S(=O)(=O)c1ccc(C(=O)NCCc2ccc(F)cc2)cc1 | -23% | -6% | i | i | -11% | -8%
Cc1cc(N2CCCC2)c(F)cc1/C=C\[N+](=O)[O-] | u | u | u | u | u | 23µM*
CCc1ccc(NC(=O)Nc2cccs2)cc1 | 15µM* | 2% | i | i | -2% | 21µM*
Cc1ccsc1CNCc1cc(Cl)ccc1O | -23% | -4% | i | i | 0% | -27%
CC1Cc2ccccc2N1S(=O)(=O)c1cccc(C(=O)N2CCCCC2)c1 (centres undefined) | 16µM* | -9% | i | i | -13% | 21µM*
COCCn1c(C)cc(C(=O)CSc2nc3ccccc3c(=O)n2Cc2ccco2)c1C | u | -2% | u | 0.65µM* | -2% | 6.5µM*
SMILES | TDP1 cell noCPT | HT1080 IDH1KD tx | KB-3-1 cytotox | KB-V1 MDR tox | HT1080NT lethal | DT40 TDP1 CPT
C=CCC[C@@H](Cc1ccc(F)cc1)C(=O)OC[C@H](Cc1c[nH]c2ccccc12)NC(=O)[C@H](CC=C)CC(=O)NCCO | u | -14% | u | i | -30% | u
COc1ccc(/C=C/C(=O)c2ccc(Cl)s2)cc1O | 18µM* | -14% | u | u | -8% | u
Cc1cccc(-n2ncc3c2CCCC3NC(=O)C2CCOCC2)c1C (centres undefined) | 15µM* | -9% | u | u | u | u
Cc1ccc(C)c(N2CCN(c3nc4ccccc4c4nc(-c5cccnc5)nn34)CC2)c1 | -27% | x | i | u | x | -16%
COc1ccc(NC(=O)c2c(F)cccc2F)cc1S(=O)(=O)Nc1ccc(Br)cc1 | -22% | -19% | i | 10µM* | -1% | -24%
COc1ccc(OCC(=O)Nc2ccc(N3CCN(C(=O)c4ccccc4C)CC3)cc2)cc1 | u | 0% | i | i | -5% | 26µM*
O=C(C#Cc1ccccc1)c1ccco1 | 0.58µM* | 6.5µM* | u | i | 12µM* | 1.3µM*
CCOC(=O)C(C)n1cnc2c(cnn2-c2ccc(Cl)cc2)c1=O (centres undefined) | 16µM* | -3% | i | i | 0% | u
CC12c3ccccc3C(c3ccccc31)C1C(=O)N(c3cccnc3)C(=O)C12 (centres undefined) | 15µM* | 14% | i | 15µM* | 5% | u
O=C(Cc1ccccc1)c1c[nH]c(C(=O)NC2CCCC2)c1 | -13% | 14% | i | u | 20% | -19%
N#C/C(N=Nc1ccccc1O)=N\Nc1ccccc1O | 23µM* | 9.2µM* | 16µM* | u | 21µM* | 21µM*
CCCCC(=O)Nc1ccc2c(c1)nc(CN1CCN(C(=O)OCC)CC1)n2C | -29% | -1% | i | i | -5% | u
CCCCn1c(N)c(N(CCOC)C(=O)c2cccc(S(=O)(=O)N(CC)c3ccccc3)c2)c(=O)[nH]c1=O | u | -2% | i | i | -3% | -2%
CC(=O)N1CCN(S(=O)(=O)c2cccc(C(=O)Nc3ccc(F)c(F)c3)c2)CC1 | u | -9% | u | i | -5% | u
Cc1ccc(C2N(c3ccc(Cl)cc3)C(=O)N3CCCN23)cc1 (centres undefined) | 15µM* | -2% | i | i | 1% | u
COC(=O)c1[nH]c(C)c(/C(O)=C2\C(=O)C(=O)N(CCN3CCOCC3)C2c2ccc(C)o2)c1C (centres undefined) | 11% | 6% | i | u | 10% | 1%
